Compound activity from PubChem.
PABP1 MLLE inh = inhibitors of PABP1 MLLE–PAM2 peptide binding, primary screen, biochemical, fluorescence polarization, FITC-PAM2, GST-MLLE; actives 0.36% (n = 360,000); Polyadenylate-binding protein 1 (Homo sapiens), P11940; AID 588489, 2011; inhibition, % at 20 µM; in the data active = inhibition above about 35%, passing the limit was not always enough
NRP1-CendR mod = modulators of CendR peptide binding to NRP-1, primary screen, biochemical, fluorescence polarization, uHTS | Neuropilin-1 (Homo sapiens), O14786 | FAM-RPARPAR peptide binding to NRP-1 | inhibition, % at 25 µM | actives 0.85% (n = 360,000);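 active = inhibition or corrected inhibition above about 18%, plus a signal ratio from 0.5 to 1.5, limit read from the data, passing the limit was not always enough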
eIF4H inh = human eIF4H binding inhibitors, primary screen, translation initiation inhibitor project, biochemical, uHTS, fluorescence polarization; Eukaryotic translation initiation factor 4H (Homo sapiens), Q15056; eIF4H fluorescence polarization binding assay; inhibition, % at 35 µM; actives 0.94% (n = 290,000);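 note: calls also rest on retests at 20 µM and on dose response follow-up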
PABP FP inh = PABP poly(A) RNA binding inhibitors, primary screen, biochemical, fluorescence polarization, uHTS | Polyadenylate-binding protein 1 (Homo sapiens), P11940 | inhibition, % at 35 µM | actives 1% (n = 290,000);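 note: calls also rest on retests at 20 µM and on dose response follow-up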
Numbers stand for hits; n = inactive; u = inconclusive; x = no result given; + = active, no number; ! = not confirmed by another sample. Hits are enriched below; roughly 2.1% of the tested compounds scored in any of these assays. Unless noted, the rule behind the calls is not given here.

SMILES | PABP1 MLLE inh | NRP1-CendR mod | eIF4H inh | PABP FP inh
CCOc1ccc(CCNC(=O)c2ccc(C)c(S(=O)(=O)N3CCOCC3)c2)cc1OCC | n | n | x | x
Cc1cccc(C)c1N1C(=O)[C@@H]2C(c3ccccc3Cl)=NO[C@@H]2C1=O | n | n | n | n
CCCc1c(-c2ccc(F)cc2)ncn1Cc1ccccc1OC | x | 22 | x | x
Cc1cc(NC(=O)CN(C)CC(=O)Nc2ccc(Cl)cc2)no1 | n | 18.6 | x | x
Cc1ccc(C)c(CNC(=O)Nc2ccccc2)c1 | n | n | n | n
O=C(N/N=C\C=C\c1ccco1)c1cncc(Br)c1 | n | n | 66 | 46
CCC1Nc2ncnc(N3CCCCC3)c2N(Cc2ccc(C)cc2)C1=O (stereo not drawn) | n | 29.4! | x | x
CCOc1ccc(S(=O)(=O)Nc2cc(SCC(=O)O)c(O)c3ccccc23)cc1 | n | n | n | n
Cc1ccc(OCC(=O)NC(=S)Nc2cccc(NC(=O)c3ccccc3)c2)cc1 | 38 | n | n | n
COc1ccc(-n2ncc(C(C)NS(=O)(=O)c3cc(F)ccc3C)c2C)cc1 (stereo not drawn) | n | n | n | n
Cc1ccsc1C(=O)NCC(c1cccs1)N1CCOCC1 (stereo not drawn) | n | n | x | x
CSc1ccccc1OCc1cc(C(=O)N2CCC[C@H]2C(N)=O)no1 | n | n | n | n
CCOC(=O)CSc1nc(N)c(C#N)c(-c2ccc(OC)cc2)c1C#N | n | n | n | n
CC(=O)C1=CCC(c2cccc(Cl)c2)N(S(=O)(=O)c2ccc(C)cc2)C1 (stereo not drawn) | n | n | x | x
COc1cc(C2c3sc(=O)[nH]c3SC3C(=O)N(c4ccc(Br)cc4)C(=O)C32)ccc1O (stereo not drawn) | 47.2 | n | n | n
CN1CCCc2cc(C=O)ccc21 | n | n | n | n
Cc1cc(F)ccc1S(=O)(=O)Nc1ccccc1C(=O)Nc1ncn[nH]1 | n | 19.1 | n | n
COc1cc(C(=S)N2CCC(C)CC2)ccc1O | 40 | n | n | n
CCC1(C)Nc2ccccc2C(=O)N1O (stereo not drawn) | n | 25.9 | n | n
Cc1cc2c(cc1C)NC(c1nc3ccccc3[nH]1)C1=C(CC(C)(C)CC1=O)N2 (stereo not drawn) | n | 29 | n | n
COCCN(C(=O)COC(=O)C1CC1)c1c(N)n(Cc2ccccc2)c(=O)[nH]c1=O | n | n | x | x
Cc1cccc(-c2nsc(SCC(=O)c3ccc(Cl)cc3)n2)c1 | n | 45.4 | n | n
CCCCN(C)CCNC(=O)c1cc2cc3ccc(OC)cc3nc2o1 | n | 21 | n | n
CCOC(=O)C(C)Sc1nnc(Cc2cc(=O)[nH]c(=O)[nH]2)n1-c1ccc(Cl)cc1 (stereo not drawn) | 45 | n | n | n
CC(=O)c1ccc(NC(=S)Nc2ccc(Br)c(Cl)c2)cc1 | 44 | n | n | n
SMILES | PABP1 MLLE inh | NRP1-CendR mod | eIF4H inh | PABP FP inh
N=c1c(C(=O)NCCc2ccccc2)cc2c(=O)n3ccccc3nc2n1Cc1ccco1 | n | n | 92.8 | n
O=C1CCC(=O)N1c1ccc(-c2nc3ccccc3s2)cc1 | n | n | 61 | n
O=C(Nc1ccccc1)Nc1nnc([C@H]2C[C@H](O)[C@@H](CO)O2)s1 | n | n | x | x
Cc1ccc(-c2ccnc3nc(-n4cccc4)nn23)o1 | n | n | 56 | +
COc1ccc(C(C)=O)cc1COC(=O)CCNS(=O)(=O)c1ccc(C(C)=O)cc1 | n | 44 | n | n
C=CCn1c(SCC(=O)Nc2ccc(F)cc2F)nnc1-c1cnccn1 | n | n | n | n
CC1(C)CC(CCNC(=O)CCl)(c2ccccc2)CCO1 (stereo not drawn) | n | 26 | n | n
N#CC1=C2N=C(N)c3ccccc3N2C2=C(C(=O)CCC2)C1c1ccccc1F (stereo not drawn) | n | n | u | u
Cc1ccc(Nc2nc(=O)[nH]nc2C)cc1 | n | n | n | n
COc1ccc(CCNC(=O)C2CCCN(S(=O)(=O)c3ccccc3)C2)cc1 (stereo not drawn) | n | n | n | n
CC1(C)C2CCC1(CS(=O)(=O)NCc1ccc(S(N)(=O)=O)cc1)C(=O)C2 (stereo not drawn) | n | n | n | n
CC(=O)c1c2c3c(c(Br)ccc3n(C)c1=O)C(=O)c1ccccc1-2 | 59.1 | n | x | x
O=C(NCCO)c1ccc2nc(-c3ccco3)c(-c3ccco3)nc2c1 | 40 | n | 87 | 92
COc1ccc(C/C(C)=N/NC(=S)Nc2ccc(Cl)cc2)cc1 | n | 41.3 | n | n
NS(=O)(=O)c1cc(C(=O)OCC(=O)c2ccc3c(c2)OCCO3)ccc1Cl | n | n | n | n
O=S(=O)(NCc1ccncc1)c1ccc(F)c(F)c1 | n | n | x | x
CCCCCn1c(=O)c(C(=O)c2ccccc2)nc2ccccc21 | n | n | n | 65
Cn1nnnc1SCC(=O)Nc1nc2c(F)c(F)c(F)cc2s1 | n | n | x | x
Oc1ccccc1N=Cc1c(O)ccc2ccccc12 | n | n | n | 117.6
c1coc(-c2nc3ccccc3nc2-c2ccco2)c1 | n | n | 102 | 85
CCNC(=O)C1(C)CCN(Cc2ccccc2-c2ccccc2)C1 (stereo not drawn) | n | n | x | x
CN(C)CCCn1c(N)c(C#N)c2nc3ccccc3nc21 | n | n | u | u
O/N=C/c1ccn(-c2ccc(Br)cc2)c1 | n | n | n | n
CCCOc1ccc(/C(O)=C2/C(=O)C(=O)N(CCCOC)C2c2cccnc2)cc1 (stereo not drawn) | n | 27.7 | n | n
CN(C)CCCNC(=O)c1ccc(=O)[nH]n1 | n | n | 91 | 84
SMILES | PABP1 MLLE inh | NRP1-CendR mod | eIF4H inh | PABP FP inh
O=c1c(/C=N/OCc2ccc(Cl)cc2Cl)c[nH]n1-c1cccc(Cl)n1 | n | n | 25 | n
CCOC1CCCc2oc(-c3ccc(N(C)C)cc3)c(C(=O)OC)c21 (stereo not drawn) | x | n | x | x
O=C(O)c1ccccc1CSc1ccccn1 | n | 39.7 | n | n
O=P(OCC1CC1)(c1ccccc1)c1ccccc1 | n | n | n | 122
COc1cc(C(=O)COC(=O)c2ccncc2)cc(OC)c1OC | n | n | x | x
COC(=O)c1ccc(N2CCOCC2)c(NC(=O)c2cccnc2)c1 | n | 26.4 | n | n
COc1ccc(NC(=O)c2cccc(F)c2)cc1Cl | n | n | n | n
CN(C)Cc1ncccc1Oc1nc2cc(-c3cccc(Cl)c3)sc2c(=O)n1C | n | n | x | x
O=C(Nc1nnc([C@@H]2C[C@H](O)[C@@H](CO)O2)s1)c1cccc(Cl)c1 | n | n | x | x
O=C(/C(=N/N=C/c1ccc(O)c(O)c1O)c1ccccc1)c1ccccc1 | n | n | n | n
CCCc1c(-c2ccccc2)ncn1Cc1ccccc1OC | x | n | x | x
O=C(Cc1ccc(F)cc1)c1ccc(O)cc1O | n | n | 74.9 | 87.8
CC(CCc1ccccc1)NC(=O)CNC(=O)c1cccs1 (stereo not drawn) | n | 28 | n | n
